The values below come from ChEMBL document CHEMBL3988442, “University of Dundee, Small-Polar-MMV Screening Library” (2021).

Each structure is given as a SMILES string. Among all 48,000 compounds or so, about 13,000 (27%) showed an effect of 50% or more. The list shows a part of the results.

The test system of this assay is Wolbachia pipientis. Put plainly: Anti-Wolbachia Cell-Based Screen. The assay is classed as functional. Also on record: scale not given: in the data most compounds retested in dose-response had high values. The note with it: 5 µM.
In the case of `O=C(c1nnn(-c2ccccc2Cl)c1-c1ccccn1)N1CCSCC1`, the “Percent Effect” value was 5.989%.

Consider `O=C(NC1CCN(C2CC2)CC1)c1[nH]nc(C2CC2)c1Cl`, for which the “Percent Effect” value is 0.5841%.

Regarding `Cc1n[nH]c(CN2CCN(C(=O)C3CCC3)[C@@H]3CS(=O)(=O)C[C@@H]32)n1`, the “Percent Effect” value worked out at -3.785%.

Take `Cc1cnn(CC2CCCN2c2ccc(C#N)cn2)c1` (centres undefined): the “Percent Effect” value worked out at 16.4%.

In the case of `O=C(O)CCc1cc2n(n1)CCCN(C(=O)c1ccc(F)cc1F)C2`, the “Percent Effect” value is on record as -66.14%.

Consider `CCc1ccc(C(=O)N2CCN(CCS(C)(=O)=O)CC2)o1`, for which the “Percent Effect” value is on record as -5.31%.

For the compound `O=C(c1cccc(N2CCCC2=O)c1)N1CCCC(n2cncn2)C1` (centres undefined), the “Percent Effect” value is listed as 0.04653%.

Take `COc1ccc2c(=O)n(CC3CCCN(C)C3)ccc2c1OC` (centres undefined): the “Percent Effect” value is -1.973%.

Consider `COc1ccc(CNC(C)c2ccc3[nH]c(=O)[nH]c3c2)cc1` (centres undefined), for which the “Percent Effect” value came to 1.768%.

Turning to `CC(C)(C)OC(=O)N1CCN(C(=O)c2sccc2C2CC2)CC1`, the “Percent Effect” value is -2.417%.

With `Cc1cnn(C2CCCN(C(=O)c3cn4cccnc4n3)C2)c1` (centres undefined), the “Percent Effect” value stood at -8.081%.

On to `Cn1cnc(S(=O)(=O)Nc2cc(C(N)=O)ccc2Cl)c1`, for which the “Percent Effect” value is -10.15%.

For the compound `CCc1[nH]c2c(CNC(=O)[C@@H]3CCCN3C)cc(C)cc2c1C`, the “Percent Effect” value is given as 16.75%.

For the compound `Cc1ccc(N2CCCC(NCc3sccc3C)C2)nn1` (centres undefined), the “Percent Effect” value stood at 101%.

As to `CCN1CC2(CC1=O)CN(C(=O)NC(C)C)CCN(S(C)(=O)=O)C2` (centres undefined), the “Percent Effect” value amounted to 100.8%.

In the case of `CNC(=O)[C@@]12CCC3(CCNCC3)[C@@H]1CN(S(C)(=O)=O)C2`, the “Percent Effect” value was 151.6%.

Consider `COc1cc(C(=O)NS(=O)(=O)c2cccc(C#N)c2)ccc1C`, for which the “Percent Effect” value amounted to 0.1033%.

Take `Cl.c1csc(-c2noc(C3CCCNC3)n2)c1` (centres undefined): the “Percent Effect” value stood at 100.6%.

`COc1cccc(N2CCN(Cc3ccc(NC(C)=O)cc3)CC2=O)c1`: the “Percent Effect” value was -1.185%.

`CC1=C[C@@H](CC#N)[C@H](C(C)C)C[C@H]1CC(=O)N1CCN(CCO)CC1`: the “Percent Effect” value is given as 2.953%.

Take `CCN1C(=O)CCCC12CCCN(C(=O)c1ccsc1)C2` (centres undefined): the “Percent Effect” value came to 0.7078%.

As to `CCNC(=O)[C@@H]1C[C@@H](NC(=O)c2cccn2C)CN1CCCSC`, the “Percent Effect” value is given as 111.5%.

As for `O=C(C1CCCC1)N1CCC(C(O)c2ccc(F)cc2)CC1` (centres undefined), the “Percent Effect” value is -1.378%.

In the case of `Cc1nc2c(c(N3CCC(O)(CN4CCCC4)CC3)n1)CCNCC2`, the “Percent Effect” value is reported as -22.09%.

On to `Cc1cc(CN2CCc3nc(C)n(C)c(=O)c3CC2)[nH]n1`, for which the “Percent Effect” value is given as -18.21%.

Consider `Cn1cc(-c2cccc(CNC(=O)N3CCC[C@@H]3CO)c2)cn1`, for which the “Percent Effect” value is reported as -23.52%.

For `C/C=C(\C)CN1C[C@H](NC(=O)CN2CCCC2=O)[C@@H](c2ccc(C)o2)C1`, the “Percent Effect” value came out at 97.75%.

Consider `C[C@H](CCO)NS(=O)(=O)c1ccc(Br)cn1`, for which the “Percent Effect” value came out at 0.586%.

With `CCCC(=O)NC1CCc2c(ccc(=O)n2Cc2csc(C)n2)C1.O=C(O)C(F)(F)F` (centres undefined), the “Percent Effect” value was found to be 92.99%.

Take `Cc1ccsc1C(=O)NC1CCN(c2cnn(C)c2)C1=O` (centres undefined): the “Percent Effect” value came to -14.12%.

For the compound `NC(=O)NCC(=O)N1C[C@H]2CC[C@@H]1CN(C1Cc3ccccc3C1)C2`, the “Percent Effect” value worked out at -1.297%.

Turning to `CC1CN(Cc2ccccc2)CCCN1CCNS(C)(=O)=O` (centres undefined), the “Percent Effect” value is 2.156%.

As to `Cc1ccc(CC(=O)N2CCOC(c3nc(C)n[nH]3)C2)cn1` (centres undefined), the “Percent Effect” value is reported as 12.26%.

Take `O=S(=O)(Cc1ccccc1)c1nnc(N2CCCC2)s1`: the “Percent Effect” value is given as -13.72%.

Consider `Cn1ccc(CN2CCCC23CCN(Cc2nccn2C)CC3)n1.O=C(O)C(F)(F)F.O=C(O)C(F)(F)F`, for which the “Percent Effect” value worked out at 97.85%.

For `CCN1CCCC(CNC(=O)C2(c3cc(C)cc(C)c3)CCC2)C1` (centres undefined), the “Percent Effect” value is reported as 97.54%.

As to `Cc1cccc2[nH]c(C3CCN(C(=O)c4ccnn4C)CC3)nc12`, the “Percent Effect” value was 1.136%.

Turning to `Cn1cc(CCCNS(=O)(=O)N2CCCC2c2ccco2)cn1` (centres undefined), the “Percent Effect” value is listed as -2.203%.

Turning to `O=C(NCc1cc[nH]n1)N(CCCO)C1CCc2ccccc21` (centres undefined), the “Percent Effect” value was 9.826%.

Regarding `CCOC(=O)[C@@H]1[C@@H](O)C(=O)N(C)C12CCN(C(=O)OC)CC2`, the “Percent Effect” value was 81.26%.

As to `CCc1cc(N(C)Cc2nonc2C)nc(N(C)C)n1`, the “Percent Effect” value is given as 93.32%.

As for `O=C1C(Nc2ccc3nccnc3n2)CCN1c1ccccc1` (centres undefined), the “Percent Effect” value is 8.259%.

On to `Cc1cnn(CC2CCCCN2C(=O)c2cccc(C(N)=O)c2)c1` (centres undefined), for which the “Percent Effect” value turned out to be 110.6%.

In the case of `CCn1cc(CNC(=O)CCc2nnc(-c3ccc(C)s3)o2)cn1`, the “Percent Effect” value is reported as 1.856%.

As for `O=C(c1ccco1)N1CC[C@@H](N2CCOCC2)[C@@H]1Cc1ccccc1`, the “Percent Effect” value was -19.81%.

Regarding `CN(C)CC(=O)N1CCOCC2(C1)CN(c1ccccc1)C(=O)CO2` (centres undefined), the “Percent Effect” value came to -12.92%.

As to `CC(C)CN1CCS(=O)(=O)[C@@H]2CCN(S(=O)(=O)N(C)C)CC[C@@H]21.O=C(O)C(F)(F)F`, the “Percent Effect” value is recorded as -16.7%.

On to `O=S(=O)(Nc1cnn(C2CCOCC2)c1)c1c(F)cccc1F`, for which the “Percent Effect” value amounted to -13.72%.

For `O=C(O)C(F)(F)F.O=C(c1cc(C2CC2)on1)N1C[C@@H]2COC[C@]2(COc2cccnc2)C1`, the “Percent Effect” value was found to be 101.2%.
